# Sampled rows, rich in hits. Any-hit rate of the full collection: about 2.5%.
# HIV Env fusion: inhibitors of HIV Env-mediated cell fusion. HeLa-JRFL Env/CEM21 cell fusion, luciferase. inhibition, % at 12.3 µM. 360,000 tested, 1.1% active;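 active means mean replicate inhibition score of at least 50 and every replicate individually at or above 50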;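 further: 0% = plate neutral controls and 100% = maraviroc near 300 nM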
# EWS-Fli block: blocks EWS/Fli oncoprotein-driven transcription. AID 651661. inhibition, % at 12.6 µM. A673 NR0B1-luciferase reporter, viability-normalised. 350,000 tested, 0.67% active;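 active means mean inhibition of at least 50% after viability correction, with every replicate also passing that limit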;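 further: firefly luciferase signal divided by Alamar Blue viability fluorescence both relative to DMSO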
# FXN GAA850 act: activators of GAA850 frataxin (FXN) promoter; HEK293 lucGAA850 FXN promoter luciferase reporter, 24 h; percent of 10 µM SAHA response; activation, % at 6 µM; 360,000 tested, 0.56% active;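 active means activation above the average of all compounds screened plus 3 SD, cutoff fixed separately per campaign, cut at about 7.5% in these data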;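 further: 0% = DMSO wells and 100% = 10 µM SAHA wells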
# PAX8 inh HTS: PAX8 transcriptional activity inhibition | 360,000 tested, 1.2% active | RMG-I TPO-luciferase reporter, SteadyGlo, 24 h | inhibition, % at 12.6 µM;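 active means mean replicate inhibition at least 60% with every replicate also reaching 60%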;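 further: luciferase light reporting Pax8 driven TPO promoter activity; plate controls were median of neutral control wells for no effect and mitoxantrone controls for full effect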
# F508del corr: CFTR F508del correction in bronchial cells. activity (quench increase), % at 7.58 µM. AID 720511. 350,000 tested, 0.36% active. CFBE cells, YFP halide quenching; stimulated with forskolin plus potentiator P3; % fluorescence drop versus neutral controls;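 active means mean added fluorescence quench of at least 8% versus neutral control, with both replicates also reaching 8%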;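 further: cells transiently co-express mutant CFTR-F508del with the halide-sensitive YFP; corrector assay measuring rescue of mutant channel to the surface after 24 h compound exposure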
# Active calls of the source: *; · = not tested or not shown; [ ] = dose if it differs, or a comment.
SMILES,HIV Env fusion,EWS-Fli block,FXN GAA850 act,PAX8 inh HTS,F508del corr
CC(C)NC(=O)Nc1ccc2c(c1)C(=O)N([C@H](C)CO)C[C@H](C)[C@H](CN(C)C(=O)c1ccccc1)OCCCC[C@@H](C)O2,6[16.7 µM],-2,·,-16,0
CN(C)C(=O)c1ccc(N=Nc2c(O)c3ccccc3[nH]c2=O)cc1,16,-14,2,11,-3
O=C(C[C@@H]1C[C@@H]2c3cc(NC(=O)C4CCOCC4)ccc3O[C@@H]2[C@H](CO)O1)NCc1cccc(F)c1,32[16.7 µM],2,·,9,-1
CS(=O)(=O)N1CC(=O)N2[C@H](C1)[C@H](c1ccc(C#Cc3cccc(F)c3)cc1)[C@@H]2CO,·,·,·,·,4
c1ccc(CSc2nnc([C@@H]3CCCN3)o2)cc1,94*,·,-1,·,·
O=C1[C@H](Cc2ccccc2)NCCCC[C@H](c2ccc(Cl)cc2)N1Cc1ccc(Cl)cc1,66*,-2,1,20,0
Cc1ccc(-c2ccc(=O)n(CCC(=O)N3CCN(c4ccccc4)CC3)n2)cc1,5,-3,1,63*,0
CC(C)[C@H](C)NC(=O)N(C)C[C@H]1OCc2ccccc2-c2ccccc2C(=O)N([C@@H](C)CO)C[C@@H]1C,56*[16.7 µM],-5,·,1,1
CCNC(=O)C[C@@H]1C=C[C@H](NS(=O)(=O)c2ccc(C)cc2)[C@@H](CO)O1,-15[16.7 µM],-3,·,-9,2
CCc1nc2ccc(C)cc2c(C(=O)Oc2cccc3cccnc23)c1C,-28,·,2,·,·
O=C(NCCOc1ccccc1F)c1cc([N+](=O)[O-])ccc1N1CCOCC1,63*,49,-6,24,8.3*
CCN1/C(=C/c2ccc3cc(C)ccc3[n+]2C)Sc2ccc3sccc3c21,61*,53*,-8,100*,1
N#Cc1ccc2nc(-c3ccc(CN4CCC(c5nc6ccccc6[nH]5)CC4)cc3)c(-c3ccccc3)nc2c1,28,18,·,78*,-1
O=C(c1cc(-c2ccccc2Cl)nc2ccccc12)N1CCC1,20,-3,0,-7,4
CCCC#Cc1ccc2c(c1)O[C@H](CN(C)S(=O)(=O)c1cccc(OC)c1)[C@H](C)CN([C@H](C)CO)S2(=O)=O,38[16.7 µM],17,2,21,-3
CC(=NNC(=O)c1ccncc1)c1ccc2ccccc2c1O,39,-7,-7,39,25*
O=S1(=O)c2ccc(Br)cc2N2CC[C@H](C2)N1Cc1ccc(Cl)cc1,·,66*,-3,27,2
O=C1c2cccc3cccc(c23)C(=O)N1Cc1cccnc1,7,-2,3,1,2
Cc1cc(C)cc(NC(=O)c2ccc([N+](=O)[O-])o2)c1,-4,17,0,75*,4
COc1cc2c(cc1NC(=O)C(Cl)Cl)-c1ccc(NC(=O)C(Cl)Cl)cc1C2,-178,23,-10,79*,-2
C[C@H](CO)N1C[C@H](C)[C@H](CN(C)S(C)(=O)=O)OCCCC[C@H](C)Oc2ccc(NC(=O)NC3CCCCC3)cc2C1=O,2[16.7 µM],-4,·,-5,-4
NC(=O)C1CCN(C(=O)c2cc3ccccc3cc2O)CC1,63*,7,1,9,-2
COc1ccc(C2CC(O)(c3ccccc3)Oc3cc(OC)c(OC)c(OC)c32)cc1 (stereo not drawn),-7,3,0,22,-2
CC[C@]12c3[nH]c4ccccc4c3CCN1C(=O)C(CC(=O)NCc1ccc(OC)c(OC)c1)C[C@@H]2C(=O)N1CCN(C(=O)C2CC2)CC1 (stereo partly drawn),61*,-3,-2,7,3
C[C@H]1CN([C@@H](C)CO)C(=O)c2cccc(NC(=O)Nc3ccccc3)c2O[C@H]1CN(C)Cc1ccc(-c2ccccc2)cc1,-25[16.7 µM],-8,·,-17,2
CCCCC(=O)NC(c1ccc(OC)cc1)c1ccc2cccnc2c1O (stereo not drawn),31,11,-7,71*,4
Cc1cccn2c(=O)nc(SCC(=O)Nc3cccc4ccccc34)nc12,88*,0,1,·,2
C[C@@H](O)C#Cc1ccc2c(c1)O[C@H](CN(C)Cc1ccccc1)[C@@H](C)CN([C@@H](C)CO)S2(=O)=O,-15[16.7 µM],15,·,·,-2
Cc1nc2cc(-c3ccc(Cl)cc3)nn2c(C)c1CCC(=O)NCc1ccco1,2,57*,-9,-15,-1

# Screening results from PubChem.
